Measured values as given in the supplement of paper PMC6089552.
Screen size: about 3,200 compounds; about 300 (9.4%) showed activity. The full list was thinned out, with actives kept by preference.

Test system: A673/TR/shEF
Test: cell viability (LOESS-normalised, relative to median of negative controls) (log2 ratio); higher = more viable cells (less compound effect), active = hit call of the paper (over 3 MAD below the median)
Settings: treatment time: 72 h
Method in brief: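 For three days, A673/TR/shEF Ewing sarcoma cells in 384-well plates (1,500 per well) were treated with library compounds at two or more concentrations or with DMSO controls, after doxycycline had been added or withheld 24 h beforehand to induce EWS-FLI1 shRNA knockdown. Viability was read by CellTiter-Glo luminescence on an Envision reader. The data were LOESS-corrected per plate, divided by the median of negative controls and log2-transformed.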

[1] = 0.25 µM, library screen: screen1, EWS-FLI1 expression: high (no doxycycline)
[2] = 0.25 µM, library screen: screen1, EWS-FLI1 expression: low (doxycycline-induced shRNA knockdown)
[3] = 2.5 µM, library screen: screen1, EWS-FLI1 expression: high (no doxycycline)
[4] = 2.5 µM, library screen: screen1, EWS-FLI1 expression: low (doxycycline-induced shRNA knockdown)
[5] = 0.103 µM, library screen: screen3, EWS-FLI1 expression: high (no doxycycline)
[6] = 0.103 µM, library screen: screen3, EWS-FLI1 expression: low (doxycycline-induced shRNA knockdown)
[7] = 0.308 µM, library screen: screen3, EWS-FLI1 expression: high (no doxycycline)
[8] = 0.308 µM, library screen: screen3, EWS-FLI1 expression: low (doxycycline-induced shRNA knockdown)
[9] = 0.926 µM, library screen: screen3, EWS-FLI1 expression: high (no doxycycline)
[10] = 0.926 µM, library screen: screen3, EWS-FLI1 expression: low (doxycycline-induced shRNA knockdown)
[11] = 2.8 µM, library screen: screen3, EWS-FLI1 expression: high (no doxycycline)
[12] = 2.8 µM, library screen: screen3, EWS-FLI1 expression: low (doxycycline-induced shRNA knockdown)
[13] = 8.3 µM, library screen: screen3, EWS-FLI1 expression: high (no doxycycline)
[14] = 8.3 µM, library screen: screen3, EWS-FLI1 expression: low (doxycycline-induced shRNA knockdown)
[15] = 25 µM, library screen: screen3, EWS-FLI1 expression: high (no doxycycline)
[16] = 25 µM, library screen: screen3, EWS-FLI1 expression: low (doxycycline-induced shRNA knockdown)
[17] = 0.25 µM, library screen: screen2, EWS-FLI1 expression: high (no doxycycline)
[18] = 0.25 µM, library screen: screen2, EWS-FLI1 expression: low (doxycycline-induced shRNA knockdown)
[19] = 2.5 µM, library screen: screen2, EWS-FLI1 expression: high (no doxycycline)
[20] = 2.5 µM, library screen: screen2, EWS-FLI1 expression: low (doxycycline-induced shRNA knockdown)

Measured: cell viability (log2)

CCN(CC)S(=O)(=O)c1ccc(C(=O)N(CCC(=O)OC)c2ccccn2)cc1
inactive: [1] 0.0834 | [2] 0.147 | [3] 0.162 | [4] 0.127

CCCCCCOC(=O)/N=C(/N)c1ccc(NCc2nc3cc(C(=O)N(CCC(=O)OCC)c4ccccn4)ccc3n2C)cc1
active: [15] -0.441
inactive: [5] -0.0699 | [6] -0.0234 | [7] -0.0119 | [8] -0.019 | [9] 0.046 | [10] -0.0404 | [11] -0.0778 | [12] 0.0123 | [13] -0.0381 | [14] 0.0285 | [16] 0.0312

Cn1c(CNc2ccc(C(=N)N)cc2)nc2cc(C(=O)N(CCC(=O)O)c3ccccn3)ccc21
inactive: [5] 0.00826 | [6] 0.00201 | [7] 0.0563 | [8] 0.0276 | [9] 0.0456 | [10] 0.123 | [11] -0.0294 | [12] 0.0652 | [13] 0.0628 | [14] 0.0736 | [15] 0.0838 | [16] 0.0437

NCCCCCN
inactive: [1] 0.0699 | [2] 0.0406 | [3] 0.114 | [4] 0.103

Cc1coc2ccccc2c1=O
inactive: [1] 0.143 | [2] 0.1 | [3] 0.138 | [4] 0.165

CC1=CC(=O)CC(C)(C)[C@@]1(O)/C=C/C(C)=C\C(=O)O
inactive: [1] 0.103 | [2] 0.084 | [3] 0.143 | [4] 0.165

CC(=O)O[C@@H]1CC2C(C)(C)CCC(=O)[C@]2(C)C2CC[C@@]3(C)[C@H](c4ccoc4)OC(=O)C4OC43[C@@]21C (some centres undefined)
inactive: [1] 0.0305 | [2] 0.0828 | [3] 0.127 | [4] 0.0866

O=C(NC(C(=O)N1CCCCC1)=C1CCCCC1)c1ccccc1
inactive: [1] 0.107 | [2] 0.0798 | [3] 0.0724 | [4] 0.127

COC(=O)C1=C(C)N=c2s/c(=C/c3ccc(OC)cc3OC)c(=O)n2C1c1cccs1 (centres undefined)
inactive: [1] 0.0522 | [2] 0.13 | [3] 0.0666 | [4] 0.065

CCCCCCCCc1ccc(CCC(N)(CO)CO)cc1
inactive: [5] 0.0814 | [6] 0.0528 | [7] 0.0332 | [8] -0.0148 | [9] 0.0328 | [10] 0.0341 | [11] 0.00825 | [12] 0.0473 | [13] -0.0193 | [14] 0.0563
active: [15] -0.341 | [16] -0.161

CCCCCCCCCCCC1=C(O)C(=O)C=C(O)C1=O
inactive: [1] 0.161 | [2] 0.0381 | [3] 0.097 | [4] 0.0519

CC(=O)O[C@H]1C[C@@H](OC(C)=O)C(C)(C)C2CC(=O)[C@]3(C)C(CC[C@@]4(C)[C@H](c5ccoc5)OC(=O)[C@H]5O[C@]543)[C@]21C (some centres undefined)
inactive: [1] 0.116 | [2] 0.174 | [3] 0.177 | [4] 0.123

CCCCCCCCCCC[C@@H](C[C@@H]1OC(=O)[C@H]1CCCCCC)OC(=O)[C@H](CC(C)C)NC=O
active: [3] -0.116
inactive: [5] 0.0583 | [6] 0.00452 | [1] -0.0226 | [2] 0.0354 | [7] 0.0475 | [8] 0.11 | [9] -0.01 | [10] 0.0194 | [4] 0.178 | [11] -0.0124 | [12] 0.136 | [13] -0.103 | [14] -0.0203 | [15] -0.119 | [16] -0.0365

COC(=O)C[C@H]1C(C)(C)C2(Cl)O[C@@]34CC2C(=O)[C@]1(C)C3CC[C@]1(C)C4=CC(=O)O[C@H]1c1ccoc1 (some centres undefined)
inactive: [1] 0.0526 | [2] 0.0775 | [3] 0.126 | [4] 0.163

C=C1C(=O)O[C@@H]2C[C@@]3(C)CCC[C@H](C)C3=C[C@H]12
inactive: 0.025 µM, library screen: screen2, EWS-FLI1 expression: high (no doxycycline) 0.148 | 0.025 µM, library screen: screen2, EWS-FLI1 expression: low (doxycycline-induced shRNA knockdown) 0.0581 | [1] 0.0724 | [2] -0.00207 | [17] 0.177 | [18] 0.0288 | [3] 0.152 | [4] 0.0584 | [19] 0.0901 | [20] 0.000642 | 25 µM, library screen: screen2, EWS-FLI1 expression: high (no doxycycline) -0.0554 | 25 µM, library screen: screen2, EWS-FLI1 expression: low (doxycycline-induced shRNA knockdown) -0.102

CN(C)CCCN1c2ccccc2Sc2ccccc21
active: [19] -1.62 | [20] -0.801
inactive: [1] 0.0889 | [2] 0.0795 | [17] 0.0137 | [18] -0.394 | [3] 0.107 | [4] 0.224

CN(C)CCCN1c2ccccc2Sc2ccc(C(F)(F)F)cc21
inactive: [1] 0.067 | [2] 0.0785 | [17] 0.0818 | [18] 0.0662 | [3] 0.0754 | [4] 0.158 | [19] 0.181 | [20] 0.0843

CN(C)CCCN1c2ccccc2Sc2ccc(Cl)cc21
inactive: [5] 0.0728 | [6] 0.128 | [1] 0.1 | [2] 0.155 | [17] 0.141 | [18] 0.1 | [7] 0.122 | [8] 0.0127 | [9] 0.0627 | [10] 0.015 | [3] 0.206 | [4] 0.191 | [19] 0.129 | [20] 0.0664 | [11] -0.0176 | [12] 0.0383 | [13] 0.101 | [14] 0.0471 | [15] -0.0174 | [16] 0.0242

CC(=O)Oc1cc(-c2coc3cc(OC(C)=O)c(OC(C)=O)c(OC(C)=O)c3c2=O)cc(OC(C)=O)c1OC(C)=O
inactive: [1] 0.0397 | [2] -0.0292 | [3] 0.0912 | [4] -0.0545

CC1(C)C=Cc2c(c3c(c4c(=O)c(-c5ccc(O)cc5)coc24)OC(C)(C)CC3)O1
inactive: [1] 0.057 | [2] 0.068 | [3] 0.105 | [4] 0.116

O=C(O)c1ccc2c(c1)OCO2
inactive: [1] 0.146 | [2] 0.102 | [3] 0.137 | [4] 0.0963

C/C(=C\c1ccc(C(=O)O)cc1)c1ccc2c(c1)C(C)(C)CCC2(C)C
inactive: [17] 0.00709 | [18] 0.0496 | [19] 0.0275 | [20] 0.0889

NC1(C(=O)O)CCc2cc(C(=O)O)ccc21 (centres undefined)
active: [17] -0.364
inactive: [18] 0.0469 | [19] 0.0221 | [20] 0.107

C=C(C)Cn1c(COc2ccc(Cl)cc2Cl)n[nH]c1=S
inactive: [1] 0.0645 | [2] -0.015 | [3] 0.0851 | [4] -0.014

CC(C)CC(NP(=O)(O)O[C@@H]1O[C@@H](C)[C@H](O)[C@@H](O)[C@H]1O)C(=O)NC(Cc1c[nH]c2ccccc12)C(=O)O (some centres undefined)
inactive: [17] 0.0833 | [18] 0.00183 | [19] 0.149 | [20] -0.00437

COc1cc(CN2CCN(Cc3ccccc3F)CC2)cc(OC)c1OC
inactive: [1] 0.0928 | [2] 0.0533 | [3] 0.0786 | [4] 0.127

OC[C@H]1N[C@H](CO)[C@@H](O)[C@@H]1O
inactive: [17] 0.176 | [18] 0.0684 | [19] 0.108 | [20] 0.0354

Cc1ccc(C(C)C)c(O)c1C(=O)O
inactive: [1] 0.112 | [2] 0.00973 | [3] 0.164 | [4] 0.0715

CCC(C)C(N)C1=NC(C(=O)N[C@@H](CC(C)C)C(=O)N[C@H](CCC(=O)O)C(=O)N[C@H](C(=O)N[C@H]2CCCCNC(=O)[C@H](CC(N)=O)NC(=O)[C@@H](CC(=O)O)NC(=O)[C@H](Cc3cnc[nH]3)NC(=O)[C@@H](Cc3ccccc3)NC(=O)[C@H]([C@@H](C)CC)NC(=O)[C@@H](CCCN)NC2=O)[C@@H](C)CC)CS1 (some centres undefined)
inactive: [1] 0.0992 | [2] -0.0505 | [3] 0.131 | [4] 0.0875

CC(C)C[C@@H]1NC(=O)[C@H](CCCN)NC(=O)[C@H](C(C)C)NC(=O)[C@@H]2CCCN2C(=O)[C@@H](Cc2ccccc2)NC(=O)[C@H](CC(C)C)NC(=O)[C@H](CCCN)NC(=O)[C@H](C(C)C)NC(=O)[C@@H]2CCCN2C(=O)[C@@H](Cc2ccccc2)NC1=O
active: [1] -1.96 | [2] -0.176 | [3] -3.79
inactive: [4] -0.0354

CC(C)C[C@@H]1NC(=O)[C@H](CCCN)NC(=O)[C@H](C(C)C)NC(=O)[C@H](Cc2ccc(O)cc2)N[C@@H](CCC(=O)O)C(=O)N[C@@H](CC(N)=O)C(=O)[C@@H](Cc2ccccc2)NC(=O)[C@H](Cc2ccccc2)NC(=O)[C@@H]2CCCN2C(=O)[C@@H](Cc2ccccc2)NC1=O
active: [1] -0.767 | [3] -2.84 | [4] -2.45
inactive: [2] -0.0111

CC(C)[C@@H]1NC(=O)[C@H](CCCCN)NC(=O)[C@@H](Cc2c[nH]c3ccccc23)NC(=O)[C@H](Cc2ccc(O)cc2)NC(=O)[C@H](C)N(C)C(=O)[C@H](Cc2ccccc2)NC1=O
inactive: [17] 0.191 | [18] 0.085 | [19] 0.149 | [20] 0.111

CC1=CCCC(=O)C2CC(C)(C)C2CC1 (centres undefined)
inactive: [1] 0.0664 | [2] 0.0572 | [3] 0.102 | [4] 0.0635

CC(=O)O[C@H]1C[C@@]2(C)[C@H](c3ccoc3)OC(=O)[C@H]3O[C@]32[C@@]2(C)C1[C@]1(C)C(C[C@H]2OC(C)=O)C(C)(C)[C@H](OC(C)=O)C[C@@H]1OC(C)=O (some centres undefined)
inactive: [1] -0.00983 | [2] 0.0592 | [3] 0.0456 | [4] 0.0721
